For some of these results: Potency and affinity values are given separately.

Holding throughout (design): scale not given: direction of the effect not stated beside the values
The target in test [1] is Protein translocase subunit SecA (Escherichia coli (strain K12)) (UniProt P10408). The experiment in a line: Assay to Identify E. coli SecA ATPase Inhibitors. It counts as functional. Conditions: 30 µM.
Test [2] addresses T1, Ubiquitin-activating enzyme e1, putative (Leishmania donovani (strain BPK282A1)) (UniProt E9BSI1).
T1 sequence (whole entry): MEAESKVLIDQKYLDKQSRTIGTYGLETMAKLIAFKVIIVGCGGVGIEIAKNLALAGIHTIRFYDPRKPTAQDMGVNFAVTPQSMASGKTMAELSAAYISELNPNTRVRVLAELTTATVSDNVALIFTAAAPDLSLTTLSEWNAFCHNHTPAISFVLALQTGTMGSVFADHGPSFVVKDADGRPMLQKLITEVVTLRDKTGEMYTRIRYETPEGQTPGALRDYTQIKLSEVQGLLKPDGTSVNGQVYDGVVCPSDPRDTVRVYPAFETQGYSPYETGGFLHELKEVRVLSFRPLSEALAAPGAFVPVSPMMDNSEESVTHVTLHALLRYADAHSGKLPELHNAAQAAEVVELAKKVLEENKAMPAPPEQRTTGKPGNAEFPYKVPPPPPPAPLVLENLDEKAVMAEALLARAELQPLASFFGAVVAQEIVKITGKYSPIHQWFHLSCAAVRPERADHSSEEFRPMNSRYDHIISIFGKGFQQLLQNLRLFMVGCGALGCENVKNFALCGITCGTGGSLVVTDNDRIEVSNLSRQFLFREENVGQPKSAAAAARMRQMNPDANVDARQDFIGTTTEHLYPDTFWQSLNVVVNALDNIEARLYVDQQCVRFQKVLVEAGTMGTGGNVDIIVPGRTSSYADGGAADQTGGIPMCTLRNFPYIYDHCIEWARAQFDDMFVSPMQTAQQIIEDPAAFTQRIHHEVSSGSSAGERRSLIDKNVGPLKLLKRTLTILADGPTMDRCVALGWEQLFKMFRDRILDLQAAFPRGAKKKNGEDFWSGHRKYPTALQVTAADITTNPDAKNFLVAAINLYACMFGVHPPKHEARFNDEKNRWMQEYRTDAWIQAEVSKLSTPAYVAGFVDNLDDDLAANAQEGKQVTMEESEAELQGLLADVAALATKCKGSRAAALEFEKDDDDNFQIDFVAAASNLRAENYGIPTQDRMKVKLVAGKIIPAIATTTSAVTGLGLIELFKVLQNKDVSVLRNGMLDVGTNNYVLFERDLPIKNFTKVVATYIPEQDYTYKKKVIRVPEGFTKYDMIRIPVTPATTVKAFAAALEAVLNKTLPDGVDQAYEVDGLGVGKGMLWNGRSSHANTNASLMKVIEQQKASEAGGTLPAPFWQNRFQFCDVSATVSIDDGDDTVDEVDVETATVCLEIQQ
The experiment in a line: Leishmania donovani Ubiquitin Activating Enzyme (LdE1). The test is classed as functional. Conditions: 30 µM.

For test [3], the target named is AMP-activated protein kinase, AMPK (Homo sapiens) (UniProt P54646+O43741+P54619+Q9UGJ0+Q9Y478+Q13131+Q9UGI9). The experiment in a line: AMP-dependent Kinase enzyme assay. An in vitro enzyme assay that detects ADP turnover that is directly proportional to AMPK activity. This uses naive AMPK that is activated during the assay with MK-8722. Particulars: 30 µM. It counts as functional.

The target in test [4] is Sialic acid-binding Ig-like lectin 9 (Homo sapiens) (UniProt Q9Y336). The experiment in a line: Hs-Siglec9 ALPHAscreen SOP 20170721. Conditions: 10 µM.
The test system of a further test is Trypanosoma cruzi. The experiment in a line: Trypanosoma cruzi phosphomannomutase and mannose-1-phosphate guanylyltransferase assay. It counts as functional. Conditions: 10 µM.
The target of test [5] is T2, Arginase-2, mitochondrial (Homo sapiens) (UniProt P78540).
T2 sequence (whole entry): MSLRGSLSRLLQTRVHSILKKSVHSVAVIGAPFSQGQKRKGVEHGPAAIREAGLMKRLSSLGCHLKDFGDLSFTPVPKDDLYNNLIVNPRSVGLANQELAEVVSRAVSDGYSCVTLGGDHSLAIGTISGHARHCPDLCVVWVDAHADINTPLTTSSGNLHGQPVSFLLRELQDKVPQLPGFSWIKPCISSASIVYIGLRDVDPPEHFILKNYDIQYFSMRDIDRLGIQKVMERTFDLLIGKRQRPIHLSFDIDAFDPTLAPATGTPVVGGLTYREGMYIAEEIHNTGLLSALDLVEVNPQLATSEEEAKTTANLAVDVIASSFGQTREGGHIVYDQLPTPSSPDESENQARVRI
As to the kind of experiment: in vitro enzyme assay to detect the production of urea directly proportional to the activity of Arginase II. Also: in the data most compounds retested in dose-response had high values. It counts as functional. Particulars: 33.3 µM.

For test [6], the target named is T3, Proteasome subunit beta (Trypanosoma cruzi) (UniProt O96673).
T3 sequence (whole entry): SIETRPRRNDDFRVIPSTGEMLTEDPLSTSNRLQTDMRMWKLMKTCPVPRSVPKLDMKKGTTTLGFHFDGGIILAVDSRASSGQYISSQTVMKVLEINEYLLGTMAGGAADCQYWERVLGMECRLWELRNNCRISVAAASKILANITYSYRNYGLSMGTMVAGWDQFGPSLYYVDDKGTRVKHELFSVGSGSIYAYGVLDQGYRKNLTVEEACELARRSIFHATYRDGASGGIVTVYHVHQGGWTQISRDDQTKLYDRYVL
The experiment in a line: Trypanosoma cruzi proteasome chymotrypsin-like activity (TcProtChymo) assay. Also: in the data most compounds retested in dose-response had high values. The test is classed as functional. Particulars: 9.37 µM.

The species named for the next test is Homo sapiens. As to the kind of experiment: To identify inhibition of the IFN signalling (Jak-Stat) pathway via expression of an eGFP reporter gene under the control of an IFN-stimulated response element (ISRE) containing MxA promoter. It counts as functional. Particulars: 30 µM. (In a reporter assay the amount or activity of a reporter protein is the signal.)

In test [7] the target is T4, Tyrosyl-tRNA synthetase, putative (Trypanosoma cruzi (strain CL Brener)) (UniProt Q4DSP6).
T4 sequence (whole entry): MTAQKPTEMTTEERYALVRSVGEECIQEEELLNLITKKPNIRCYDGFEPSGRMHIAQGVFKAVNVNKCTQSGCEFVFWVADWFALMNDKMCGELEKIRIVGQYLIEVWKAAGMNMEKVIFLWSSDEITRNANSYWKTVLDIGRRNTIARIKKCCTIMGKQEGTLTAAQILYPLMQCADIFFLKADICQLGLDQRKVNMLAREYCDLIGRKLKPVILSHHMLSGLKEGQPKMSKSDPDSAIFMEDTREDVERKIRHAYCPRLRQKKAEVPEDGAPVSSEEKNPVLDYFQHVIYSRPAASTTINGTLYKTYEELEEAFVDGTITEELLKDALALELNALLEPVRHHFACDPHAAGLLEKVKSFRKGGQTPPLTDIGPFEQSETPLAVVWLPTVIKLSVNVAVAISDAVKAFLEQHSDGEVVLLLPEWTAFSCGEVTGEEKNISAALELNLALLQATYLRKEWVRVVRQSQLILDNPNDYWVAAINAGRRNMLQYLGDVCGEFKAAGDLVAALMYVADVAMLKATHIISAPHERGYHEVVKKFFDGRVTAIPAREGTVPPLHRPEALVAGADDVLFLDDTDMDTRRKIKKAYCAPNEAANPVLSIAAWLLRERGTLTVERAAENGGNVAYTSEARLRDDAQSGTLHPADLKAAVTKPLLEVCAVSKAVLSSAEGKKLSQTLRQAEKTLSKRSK
The experiment in a line: Trypanosoma cruzi tyrosyl tRNA synthetase (TcYRS) _High Tyrosine SOP. Also: in the data most compounds retested in dose-response had high values. It counts as functional. Conditions: 30 µM.

Test [8] has as its target T4, Tyrosyl-tRNA synthetase, putative (Trypanosoma cruzi (strain CL Brener)). The experiment in a line: Trypanosoma cruzi tyrosyl tRNA synthetase (TcYRS) SOP. Particulars: 30 µM. The test is classed as functional.
Test [9] concerns the target Chromo domain-containing protein 1 (Saccharomyces cerevisiae (strain ATCC 204508 / S288c) (Baker's yeast)) (UniProt P32657). The experiment in a line: ScCHD-1 Enzyme Inhibition Assay. Also: in the data most compounds retested in dose-response had high values. It counts as functional. Particulars: 30 µM.

Chain of Protein translocase subunit SecA (Escherichia coli (strain K12)) (P10408 whole entry): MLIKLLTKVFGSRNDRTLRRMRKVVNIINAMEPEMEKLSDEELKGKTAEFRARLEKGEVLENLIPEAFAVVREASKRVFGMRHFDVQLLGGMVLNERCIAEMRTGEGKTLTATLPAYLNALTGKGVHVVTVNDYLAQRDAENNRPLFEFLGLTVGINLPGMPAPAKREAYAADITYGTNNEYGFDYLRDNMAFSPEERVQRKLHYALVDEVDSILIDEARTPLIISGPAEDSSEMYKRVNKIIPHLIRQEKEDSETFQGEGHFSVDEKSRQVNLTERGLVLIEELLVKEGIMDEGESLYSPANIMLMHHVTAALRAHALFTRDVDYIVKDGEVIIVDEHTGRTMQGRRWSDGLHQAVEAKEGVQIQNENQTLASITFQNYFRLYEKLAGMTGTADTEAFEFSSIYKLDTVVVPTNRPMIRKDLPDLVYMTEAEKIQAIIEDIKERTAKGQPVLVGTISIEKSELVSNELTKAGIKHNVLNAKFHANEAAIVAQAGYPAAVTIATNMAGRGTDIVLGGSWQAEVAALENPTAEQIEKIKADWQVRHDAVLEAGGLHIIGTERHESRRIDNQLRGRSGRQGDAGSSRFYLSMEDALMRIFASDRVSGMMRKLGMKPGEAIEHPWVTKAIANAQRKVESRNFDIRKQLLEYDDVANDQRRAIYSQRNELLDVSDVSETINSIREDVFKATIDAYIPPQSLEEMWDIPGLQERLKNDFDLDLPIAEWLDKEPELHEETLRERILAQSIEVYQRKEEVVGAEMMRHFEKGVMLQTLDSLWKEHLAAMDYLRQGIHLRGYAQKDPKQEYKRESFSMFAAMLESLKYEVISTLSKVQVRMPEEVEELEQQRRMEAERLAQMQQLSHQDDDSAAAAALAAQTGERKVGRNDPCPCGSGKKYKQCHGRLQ
Chain of Chromo domain-containing protein 1 (Saccharomyces cerevisiae (strain ATCC 204508 / S288c) (Baker's yeast)) (P32657 whole entry, the tested form may be a part): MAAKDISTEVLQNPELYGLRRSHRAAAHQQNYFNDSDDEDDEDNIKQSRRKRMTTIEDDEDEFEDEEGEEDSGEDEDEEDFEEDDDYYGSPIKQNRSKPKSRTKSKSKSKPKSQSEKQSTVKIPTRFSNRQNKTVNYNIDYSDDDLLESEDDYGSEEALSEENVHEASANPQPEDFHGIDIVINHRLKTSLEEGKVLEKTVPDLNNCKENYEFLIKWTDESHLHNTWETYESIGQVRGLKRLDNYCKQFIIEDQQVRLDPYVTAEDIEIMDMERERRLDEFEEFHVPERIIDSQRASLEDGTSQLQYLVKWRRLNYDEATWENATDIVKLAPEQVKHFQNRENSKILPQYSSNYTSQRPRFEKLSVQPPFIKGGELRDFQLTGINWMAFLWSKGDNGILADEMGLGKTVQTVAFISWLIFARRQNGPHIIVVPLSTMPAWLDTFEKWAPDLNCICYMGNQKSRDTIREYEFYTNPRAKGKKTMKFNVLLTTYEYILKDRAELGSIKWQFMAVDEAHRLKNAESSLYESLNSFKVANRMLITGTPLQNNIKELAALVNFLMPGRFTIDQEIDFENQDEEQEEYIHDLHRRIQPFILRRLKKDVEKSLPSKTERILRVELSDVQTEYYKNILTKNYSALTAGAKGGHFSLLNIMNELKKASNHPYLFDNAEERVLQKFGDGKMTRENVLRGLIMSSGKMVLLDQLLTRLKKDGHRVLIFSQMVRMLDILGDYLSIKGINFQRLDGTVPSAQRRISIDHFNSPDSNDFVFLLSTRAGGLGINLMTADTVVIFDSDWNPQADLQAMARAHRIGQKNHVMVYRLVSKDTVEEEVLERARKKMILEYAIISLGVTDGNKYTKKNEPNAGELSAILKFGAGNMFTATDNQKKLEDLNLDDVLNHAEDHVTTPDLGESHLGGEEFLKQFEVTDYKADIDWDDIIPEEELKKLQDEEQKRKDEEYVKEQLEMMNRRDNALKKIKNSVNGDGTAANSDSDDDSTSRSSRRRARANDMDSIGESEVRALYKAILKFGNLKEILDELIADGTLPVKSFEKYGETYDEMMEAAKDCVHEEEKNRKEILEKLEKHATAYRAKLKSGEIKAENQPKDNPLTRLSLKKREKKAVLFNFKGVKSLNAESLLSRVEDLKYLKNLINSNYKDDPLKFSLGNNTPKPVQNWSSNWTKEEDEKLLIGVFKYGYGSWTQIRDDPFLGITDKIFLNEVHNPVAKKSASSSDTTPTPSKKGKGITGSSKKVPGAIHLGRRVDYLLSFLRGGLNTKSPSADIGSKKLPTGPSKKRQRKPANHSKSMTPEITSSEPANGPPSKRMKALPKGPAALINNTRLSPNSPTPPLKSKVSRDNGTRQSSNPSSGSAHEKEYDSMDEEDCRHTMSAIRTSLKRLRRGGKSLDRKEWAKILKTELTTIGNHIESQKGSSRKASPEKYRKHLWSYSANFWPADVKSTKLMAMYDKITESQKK
Chain of Sialic acid-binding Ig-like lectin 9 (Homo sapiens) (Q9Y336 whole entry): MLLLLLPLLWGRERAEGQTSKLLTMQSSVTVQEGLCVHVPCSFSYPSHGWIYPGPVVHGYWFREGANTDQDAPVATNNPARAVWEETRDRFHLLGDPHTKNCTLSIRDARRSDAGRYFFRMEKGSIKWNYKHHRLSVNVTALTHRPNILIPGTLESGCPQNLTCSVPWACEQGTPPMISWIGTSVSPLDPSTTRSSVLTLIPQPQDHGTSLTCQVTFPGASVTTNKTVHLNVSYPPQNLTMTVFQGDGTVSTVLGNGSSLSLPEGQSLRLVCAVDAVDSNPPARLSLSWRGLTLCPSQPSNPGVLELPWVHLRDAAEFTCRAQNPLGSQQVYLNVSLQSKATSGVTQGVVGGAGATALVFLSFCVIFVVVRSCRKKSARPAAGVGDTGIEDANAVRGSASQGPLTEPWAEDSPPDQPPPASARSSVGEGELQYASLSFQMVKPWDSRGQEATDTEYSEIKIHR

Regarding `Cc1ccc(-c2noc(CN3CCOC(Cn4cncn4)C3)n2)cc1` (stereo unspecified), the Percent Effect in test [1] was -4.95%; in test [2], -5.41%; in [3] it was 0.576%; in [4], 2.63%; in the test with Trypanosoma cruzi, 2.14%; in test [5], -2.03%. Further, the Percent Effect in [6] was -1.79%; in the test filed under Homo sapiens, 8.27%; in test [7] it was 2.97%; in test [8] it was -1.22%; in [9], 5.54%.

Take `Cn1ccc(CN2CCC(OCCc3ccccc3)CC2)cc1=O`: the Percent Effect in test [1] is -2.81%; in test [2] it was 0%; in [3], -1.45%; in [4] it was -0.922%; in the test with Trypanosoma cruzi it was -4.87%; in test [5], 4.98%. Besides, the Percent Effect is -5.41% in test [6]; 29.9% in the test filed under Homo sapiens; 0.971% in [7]; 0% in [8]; 1.89% in test [9].

For the compound `Cc1ccc(NC2CCN(C(=O)c3ccc(Cl)o3)CC2)nn1`, the Percent Effect is -6.79% in test [1]; 0% in test [2]; 5.42% in test [3]; -2.43% in test [4]; -6.01% with Trypanosoma cruzi; 1.15% in test [5]. Also, the Percent Effect was 17.4% in [6]; 24.5% in the test filed under Homo sapiens; 0.49% in test [7]; -7.32% in test [8]; 4.23% in test [9].

For `O=C(NCCN1CCCCC1)c1scnc1Cl`, the Percent Effect in test [1] was -0.516%; in test [2], 15.8%; in test [3], 7.25%; in test [4], -5.01%; with Trypanosoma cruzi, -5.7%; in [5], 3.24%. Moreover, the Percent Effect was 13.6% in test [6]; 3.91% in the test filed under Homo sapiens; 9.36% in test [7]; 16.1% in test [8]; -5.64% in test [9].

On to `O=C(NCCc1csc(N2CCCC2)n1)N(C1CCCC1)C1CC1`, for which the Percent Effect in [1] is 0.399%; in [2], -5.33%; in test [3], -9.08%; in test [4], 16%; in the test on Trypanosoma cruzi, -1.66%; in test [5], 2.08%. The Percent Effect in [6] was 27.4%; in the test filed under Homo sapiens, 6.62%; in test [7] it was 12.6%; in test [8] it was 11.1%; in [9] it was -6.87%.

As for `CCc1nccn1C1CCCN(C(=O)Cc2cn3ccccc3n2)C1` (stereo unspecified), the Percent Effect was -4.36% in test [1]; 8.86% in test [2]; -1.52% in [3]; -5.05% in test [4]; 3.18% in the test with Trypanosoma cruzi; -1.5% in test [5]. In addition, the Percent Effect was 13.2% in test [6]; 17.9% in the test filed under Homo sapiens; -1.04% in [7]; 10.1% in test [8]; -29% in [9].

With `c1cc2nccc(CC3CCCN(Cc4ncc[nH]4)CC3)c2cn1` (stereo unspecified), the Percent Effect in [1] is -2.14%; in test [2], 9.46%; in test [3] it was 4.64%; in test [4] it was 12.8%; with Trypanosoma cruzi, 5.34%; in test [5], -2.09%. The Percent Effect was 9.98% in test [6]; 12.3% in the test filed under Homo sapiens; 11.8% in test [7]; 24.7% in test [8]; -17.2% in test [9].

Take `O=C(Cc1ccccn1)N1C[C@@H]2CC[C@H](C1)N(Cc1ccccc1)C2=O`: the Percent Effect in test [1] was -1.67%; in test [2] it was 2.7%; in [3], 0.96%; in [4] it was 6.03%; in the test on Trypanosoma cruzi, -4.05%; in test [5], -4.29%. The Percent Effect in test [6] is 14.7%; in the test filed under Homo sapiens, 12%; in test [7] it was 5.82%; in test [8], 4.88%; in test [9], -2.65%.

`Cc1nn(C)c(C)c1C1CCCN1Cc1cccc(C(=O)N(C)C)c1` (stereo unspecified): the Percent Effect in [1] was -2.08%; in test [2] it was 7.59%; in test [3] it was -8.35%; in [4], 3.65%; in the test with Trypanosoma cruzi it was 4.06%; in test [5] it was 0.76%. Further, the Percent Effect in [6] is 2.54%; in the test filed under Homo sapiens it was -16.6%; in test [7] it was 4.43%; in [8], 8.86%; in test [9], 0.0198%.

For `CN(Cc1cnccn1)C(=O)c1ccnc(OC2CCC2)c1`, the Percent Effect was 2.54% in [1]; -2.7% in test [2]; 1.16% in test [3]; 4.85% in [4]; 0.193% in the test with Trypanosoma cruzi; 1.43% in test [5]. In addition, the Percent Effect in test [6] is 1.9%; in the test listed under Homo sapiens it was 4.71%; in [7] it was -0.529%; in test [8], 4.88%; in test [9], 8.01%.

As for `Cc1csc(CN2CC[C@H]3C[C@H](c4nnc(C)[nH]4)O[C@@H]3C2)n1`, the Percent Effect in test [1] was 1.54%; in test [2], 16.4%; in test [3] it was 0.599%; in [4] it was 0.797%; in the test on Trypanosoma cruzi it was -0.397%; in [5], 2.4%. The Percent Effect in test [6] is 9.33%; in the test filed under Homo sapiens it was 17.3%; in test [7], 3.12%; in test [8], -102%; in [9], -5.22%.

Source of the values: ChEMBL document CHEMBL3988442, “University of Dundee, Small-Polar-MMV Screening Library” (2021).
